A short description of test [1]: Cell Viability - Jurkat (AID 426;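 active means dose-dependent loss of cell ATP signal giving a full or clear fitted curve, ranked by lower potency value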;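 further: potency means the concentration at half of the fitted maximal effect; cells exposed to compound for 40 hours at 37 °C before ATP read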). To be noted: qHTS. Summed up: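 Cells of the human T-cell leukemia line Jurkat (E6-1) are seeded at 5000 per well, treated with compound across a concentration range for 40 hours at 37 °C, then lysed with CellTiter-Glo; luminescence reports ATP.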
Background: Quantitative high-throughput screening tests each substance at several concentrations.

Test [2] is described as follows: Cell Viability - Hek293 (AID 427;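 active means compounds whose dose-response curve shows a full or clear partial loss of cell viability, called from curve shape rather than a numeric limit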;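 further: potency means the concentration at half of the fitted maximal effect; cells exposed to compound for 40 hours at 37 °C before reading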). To be noted: qHTS. Summed up:
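AC50 values derive from Hill-modelled concentration-response of ATP-based luminescence, normalized between DMSO-only and 100 uM tamoxifen controls. Cells were exposed in complete culture medium for 40 hr at 37 °C before detection.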

Test [3] has as its target Mitogen-activated protein kinase 10 (Mus musculus) (UniProt Q61831). As to the kind of experiment: JNK3 AlphaScreen Assay (AID 530; active means well fitted curve in either direction with a large enough effect, not every such curve was filed as active;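 further: kinase came from lysate of stimulated human HepG2 cells; signal reports phosphorylation of biotinylated GST-cJun 1-79 at Ser73 with 10 µM ATP; on the % scale 0 is the no-effect control and ±100 the full control effect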). The procedure, abridged: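 qHTS titrations with 15 min compound pre-incubation before adding ATP (10 uM final). Read-out: AlphaScreen of Ser73-phosphorylated biotin-GST-cJun using HepG2 lysate JNK3 activated by IL-1β and TNFα.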
Test [4] in a line: Cell Viability - NIH 3T3 (AID 541).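 Further: plate controls were DMSO alone for no effect and tamoxifen positive control for full effect; nearly all actives have a fitted effect of over 25% in size.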 Particulars: NIH 3T3 cell viability, qHTS; activity change, negative = cytotoxicity: at 92.2 µM (top of the series). The procedure, abridged: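 Cells seeded at 1000/well, rested 5 hr at 37 °C, then dosed and incubated 40 hr at 37 °C. CellTiter-Glo added, 20 min room temperature, luminescence read. AC50 by Hill fit.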
A short description of test [5]: Cell Viability - H-4-II-E (AID 543). Further: on the % scale 0 is the no-effect control and ±100 the full control effect; nearly all actives have a fitted effect of over 35% in size. Summed up:
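Cells seeded at 1500 per well and rested 5 hr; compounds added; 40 hr incubation at 37 °C; CellTiter-Glo added, 20 min at room temperature; luminescence read. Hill-equation fits gave AC50.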

The nature of test [6]: Cellular Toxicity (caspase-3) NIH 3T3 (AID 666).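 Further: caspase signal read after 16 h compound exposure; 0% = DMSO basal and 100% = 100 µM tamoxifen stimulation.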 Summed up: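 Cells were plated at 1000 per well and incubated 5 hr at 37°C, then compound was added for 16 hr. Caspase-Glo 3/7 reagent followed for 20 min at room temperature before luminescence was read.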
Test [7] can be described thus: Cell Viability - LYMP2-004 (AID 966).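 Further: plate controls were DMSO only for no effect and tetraoctylammonium bromide control for full effect; nearly all actives have a fitted effect of over 65% in size.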 Summed up: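 qHTS cytotoxicity: human lymphoblastoid line, 24 hr compound treatment, 37 C, complete medium. Viability read as cellular ATP via luciferase luminescence; tetraoctylammonium bromide served as positive control.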
Test [8] is described as follows: Cell Viability - LYMP2-019 (AID 973).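 Further: 0% = DMSO alone and full effect = 92 µM tetraoctylammonium bromide; nearly all actives have a fitted effect of over 55% in size.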 Summed up:
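Cytotoxicity is scored as a concentration-dependent drop in cellular ATP after cells (2500/well) receive compound for 24 hr at 37 C. Tetraoctylammonium bromide serves as positive control.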

Test [9] in a line: Cell Viability - LYMP2-021 (AID 974).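 Further: compound exposure lasts 24 hours at 37 °C; on the % scale 0 is the no-effect control and ±100 the full control effect; nearly all actives have a fitted effect of over 55% in size.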 The procedure, abridged:
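Loss of cellular ATP, measured with a luciferase-based CellTiter-Glo readout, serves as the toxicity signal in human lymphoblastoid cells treated for 24 hours at 37 C. Potency is reported as AC50 from a standard Hill model.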

Test [10] can be described thus: Cell Viability - LYMP2-023 (AID 975).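 Further: cellular ATP measured by luciferase luminescence as viability proxy; plate controls were DMSO only for no effect and 92 µM tetraoctylammonium bromide control for full effect; nearly all actives have a fitted effect of over 55% in size.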 The procedure, abridged: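 Steps: seed 2500 human lymphoblastoid cells per well, incubate 5 hr at 37 C, add compound for 24 hr at 37 C, add CellTiter-Glo, hold 30 min at room temperature, read luminescence. AC50 derived by Hill modelling.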
Test [11] in a line: Cell Viability - LYMP2-002 (AID 977).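 Further: compound exposure lasted 24 h at 37 °C; plate controls were DMSO only for no effect and 92 µM tetraoctylammonium bromide for full effect.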 The procedure, abridged: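 Human lymphoblastoid cells (2500/well) in complete medium were preincubated 5 hr at 37 C, then exposed to compounds for 24 hr at 37 C. Intracellular ATP was read by CellTiter-Glo luminescence; AC50 came from Hill-equation concentration-response fits.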
Test [12] is described as follows: Cell Viability - LYMP2-007 (AID 979).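 Further: cells exposed to compound for 24 h before reading; 0% = DMSO only and the negative end = 92 µM tetraoctylammonium bromide; nearly all actives have a fitted effect of over 60% in size.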 The procedure, abridged:
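Cells are seeded at 2500 per well and rested 5 hr. Compounds are then added over a concentration series for 24 hr at 37 C. CellTiter-Glo is added for 30 min at room temperature before luminescence reading.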

A short description of test [13]: Cell Viability - LYMP2-014 (AID 983).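 Further: plate controls were DMSO only for no effect and 92 µM tetraoctylammonium bromide for full effect; nearly all actives have a fitted effect of over 50% in size.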 The procedure, abridged: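 Cells are plated at 2500/well and left 5 hr at 37 C. Compounds are added across a concentration range and incubated 24 hr at 37 C in complete medium. CellTiter-Glo is added, and luminescence is read after 30 min at room temperature.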
The nature of test [14]: Cell Viability - LYMP2-018 (AID 985).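 Further: compound exposure lasted 24 hr at 37 °C; plate controls were DMSO only for no effect and tetraoctylammonium bromide at 92 µM for full effect; nearly all actives have a fitted effect of over 50% in size.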 Summed up: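 Seed 2500 lymphoblastoid cells per well, incubate 5 hr at 37 C, add compound and incubate 24 hr at 37 C, add CellTiter-Glo, wait 30 min at room temperature, then read luminescence.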
Test [15] can be described thus: Cell Viability - LYMP2-020 (AID 986).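 Further: plate controls were DMSO only for no effect and tetraoctylammonium bromide at 92 µM for full effect; nearly all actives have a fitted effect of over 55% in size.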 The procedure, abridged: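 Seed 2500 cells per well and incubate 5 hr at 37 C. Add compounds at a concentration series and incubate 24 hr at 37 C. Add CellTiter-Glo, wait 30 min at RT, read luminescence, and fit a Hill curve for AC50.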
The nature of test [16]: Cell Viability - LYMP2-022 (AID 987). Summed up:
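Cells were seeded at 2500 per well, rested 5 hr at 37 C, and treated with titrated compounds for 24 hr at 37 C. Cellular ATP was then quantified by luciferase luminescence, and AC50 values were derived from Hill-modelled concentration-response curves.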

Test [17] can be described thus: Cell Viability - LYMP2-026 (AID 989). Further: on the % scale 0 is the no-effect control and ±100 the full control effect; nearly all actives have a fitted effect of over 50% in size. The procedure, abridged:
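Cells are seeded at 2500 per well and held 5 hr at 37 C. Compounds are added in concentration series for 24 hr, then CellTiter-Glo reagent is applied and luminescence read.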

A short description of test [18]: qHTS assay for small molecule agonists of retinoid X receptor alpha signaling (AID 588544). Particulars: HEK293T RXRa-UAS-bla, beta-lactamase reporter, 18 h; 530 nm emission.
Test [19] can be described thus: qHTS assay for small molecule antagonists of retinoid X receptor alpha signaling (AID 588546).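 Further: cells stimulated with 9-cis-retinoic acid as agonist; on the % scale 0 is the no-effect control and ±100 the full control effect.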 Particulars: HEK293T RXRa-UAS-bla, beta-lactamase ratio, antagonist mode; measured here: W530 green channel, cytotoxicity proxy. Summed up:
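Beta-lactamase reporter inhibition, read as CCF4 fluorescence ratio (ex 405, em 460/530 nm) after 2 h at RT. HEK293T UAS-bla cells, 2500/well, were stimulated with 9-cis-RA at 500 or 100 nM final alongside test compound for 18 h at 37 C.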

Test [20] deals with Voltage-gated inwardly rectifying potassium channel KCNH2 (Homo sapiens) (UniProt Q12809). As to the kind of experiment: qHTS Assay for Small Molecule Inhibitors of the Human hERG Channel Activity (AID 588834).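 Further: U2OS cells transduced with hERG by BacMam; top concentration of the series differs between compounds; on the % scale 0 is the no-effect control and ±100 the full control effect; lower thallium flux fluorescence means stronger hERG block; nearly all actives have a fitted effect of over 50% in size.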 The procedure, abridged: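 Cells were infected with hERG-BacMam virus for 4 hrs at room temperature, grown overnight, then seeded at 2000/well. After dye loading and roughly 10 min compound treatment, thallium influx was triggered and fluorescence recorded.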
Chain of Voltage-gated inwardly rectifying potassium channel KCNH2 (Homo sapiens) (Q12809 whole entry, looked up): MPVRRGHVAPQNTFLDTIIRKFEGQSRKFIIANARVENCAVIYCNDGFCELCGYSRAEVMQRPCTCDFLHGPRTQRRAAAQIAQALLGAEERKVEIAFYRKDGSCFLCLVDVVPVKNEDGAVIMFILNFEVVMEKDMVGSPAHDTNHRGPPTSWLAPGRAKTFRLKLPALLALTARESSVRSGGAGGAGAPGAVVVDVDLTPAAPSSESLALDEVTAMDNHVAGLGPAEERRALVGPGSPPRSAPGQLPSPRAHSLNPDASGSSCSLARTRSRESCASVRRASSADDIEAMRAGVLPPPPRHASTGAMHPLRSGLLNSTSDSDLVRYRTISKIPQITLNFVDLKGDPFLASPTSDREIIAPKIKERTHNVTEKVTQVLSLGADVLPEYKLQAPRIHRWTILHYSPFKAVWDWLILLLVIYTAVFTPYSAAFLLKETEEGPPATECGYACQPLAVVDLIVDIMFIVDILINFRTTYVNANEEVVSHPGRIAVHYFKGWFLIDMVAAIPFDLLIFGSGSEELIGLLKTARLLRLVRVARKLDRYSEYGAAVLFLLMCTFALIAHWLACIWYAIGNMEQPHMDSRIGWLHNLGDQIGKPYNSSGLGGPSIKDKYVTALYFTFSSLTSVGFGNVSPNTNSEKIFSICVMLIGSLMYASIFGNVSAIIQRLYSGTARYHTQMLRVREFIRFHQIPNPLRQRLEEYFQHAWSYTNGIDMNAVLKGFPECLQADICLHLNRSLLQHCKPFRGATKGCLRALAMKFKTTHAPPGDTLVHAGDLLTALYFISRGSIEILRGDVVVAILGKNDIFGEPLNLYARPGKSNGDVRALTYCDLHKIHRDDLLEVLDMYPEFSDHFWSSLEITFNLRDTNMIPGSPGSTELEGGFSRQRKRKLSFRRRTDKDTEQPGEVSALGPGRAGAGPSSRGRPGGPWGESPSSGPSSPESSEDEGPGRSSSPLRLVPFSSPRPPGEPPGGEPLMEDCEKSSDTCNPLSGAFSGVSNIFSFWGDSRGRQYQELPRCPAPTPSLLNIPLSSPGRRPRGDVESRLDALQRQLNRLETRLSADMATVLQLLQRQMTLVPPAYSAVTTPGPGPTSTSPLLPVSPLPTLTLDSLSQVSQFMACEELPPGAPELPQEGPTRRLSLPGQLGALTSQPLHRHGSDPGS

The structures appear in SMILES notation. Several values for one entry are separate records, joined by “and”; a condition that tells them apart may be missing. Equal entries are not always repeated. Records with an inconclusive call do not appear. Activity calls are given as the source filed them. Unless noted, the call rests on the fitted dose curve; in most records, active means well fitted curve in the direction sought with a large enough effect; inconclusive means small, poorly fitted or top-dose-only effect, or another doubt; inactive means no such curve, though single readings can be large; an effect the other way counts as inactive or inconclusive.

On to `CC(=O)[O-].CC(=O)[O-].O.O.O.[Pb+2]`, for which the Potency in [1] and in test [2] was > 92 µM (inactive) each time. Also, the result in test [3] and in [6] was inactive. For the same compound, the activity change, negative = cytotoxicity in [4] is 11.5% (inactive) and -1.35% (inactive). Besides, the Potency entry in [5], in test [7], in [8], in test [9], in test [10] and in test [11] was “inactive” in each case. Also, the Potency entry in test [12], in test [13], in test [14], in test [15], in [16] and in test [17] was “inactive” throughout. In addition, in test [20], the Potency entry is “inactive”. Moreover, the max response in [18] was -8.91% and -19.7%; in test [19], -8.42% and -6.15%.

`O=C(Cl)/C=C/C(=O)Cl`: the Potency in test [1] and in test [2] was > 92 µM (inactive) in each case. Further, the compound was called inactive in test [3] and in [6]. Moreover, the activity change, negative = cytotoxicity in test [4] is 9.76% (inactive). Moreover, the Potency result in [5], in [7], in test [8], in test [9], in test [10] and in [11] was “inactive” each time. Besides, the Potency entry in test [12], in test [13], in test [14], in test [15], in test [16] and in test [17] was “inactive” in each case. Moreover, in [20], the Potency entry is “inactive”. For the same compound, the max response is -9% in test [18] and -3.67% in test [19].

As for `CCN(CC)c1ccccc1`, the Potency in [1] and in [2] was > 92 µM (inactive) throughout. Further, the compound was called inactive in test [3] and in [6]. Moreover, the activity change, negative = cytotoxicity in test [4] is 4.17% (inactive). Moreover, the Potency entry in test [5], in [7], in test [8], in [9], in test [10] and in test [11] was “inactive” each time. Further, the Potency result in test [12], in [13], in [14], in test [15], in test [16] and in test [17] was “inactive” in each case. Moreover, the Potency result in test [20] is “inactive”. Besides, the values for the max response in [18] and in test [19] were -1.24% and -5.5%, respectively.

For `C=CCOC(C)=O`, the Potency in test [1] and in [2] was > 92 µM (inactive) in each case. In addition, the outcome in test [3] and in test [6] was inactive. In addition, in [4], the activity change, negative = cytotoxicity was -5.94% (inactive). Moreover, the Potency entry in [5], in [7], in [8], in test [9], in test [10] and in [11] was “inactive” throughout. Further, the Potency result in [12], in test [13], in test [14], in test [15], in test [16] and in [17] was “inactive” throughout. In addition, the Potency entry in test [20] was “inactive”. Also, the results for the max response in test [18] and in test [19] were -7.26% and -2.08%, respectively.

On to `Cc1ccccc1N`, for which the Potency in test [1] and in test [2] was > 92 µM (inactive) in each case. Moreover, the compound was called inactive in test [3] and in test [6]. The activity change, negative = cytotoxicity in [4] was -25.3% (inactive) and -5.05% (inactive). Besides, the Potency entry in [5], in test [7], in [8], in test [9], in test [10] and in test [11] was “inactive” throughout. In addition, the Potency result in [12], in test [13], in test [14], in [15], in [16] and in [17] was “inactive” each time. For the same compound, the Potency entry in test [20] is “inactive”. Further, the max response in test [18] is 1.21% and 0.728%; in [19] it was -2.57%.

Turning to `C[C@]12CC[C@H]3[C@@H](CCC4=CC(=O)CC[C@@]43C)[C@@H]1CC[C@@H]2O`, the Potency in test [1] and in [2] was > 92 µM (inactive) each time. Besides, the activity change, negative = cytotoxicity in test [4] was -90.5% (active). Besides, the call in [6] was inactive. Moreover, the Potency result in test [7], in test [8], in [9], in [10], in [11] and in test [12] was “inactive” each time. For the same compound, the Potency result in [13], in test [14], in test [15], in test [16] and in test [17] was “inactive” each time. Moreover, the max response in test [18] stood at 3.81%.

For `O=[N+]([O-])c1ccc(Cl)c(Cl)c1`, the Potency in [1] and in test [2] was > 92 µM (inactive) throughout. For the same compound, the compound was classed as inactive in test [3] and in test [6]. Also, the activity change, negative = cytotoxicity in [4] was -16.5% (inactive). Besides, the Potency result in test [5], in test [7], in test [8], in test [9], in test [10] and in [11] was “inactive” in each case. Moreover, the Potency entry in test [12], in [13], in test [14], in [15], in test [16] and in test [17] was “inactive” in each case. Besides, the Potency result in test [20] was “inactive”. Further, the results for the max response in [18] and in [19] were 1.86% and -6.04%, respectively.
